Test results from article PMC5540273 (PLoS ONE, 2017).

Key:
Details in all cases: concentration: 1 μM, replicates: in singlicate; n = 1
PCTK2 = test system: T1, PCTK2
T1 construct: gene CDK17

PCTK3 = test system: T2, PCTK3
T2 construct: gene CDK18

PDGFRA = test system: PDGFRA
PDGFRB = test system: PDGFRB
PDPK1 = test system: PDPK1
PFTAIRE2 = test system: PFTAIRE2
PFTK1 = test system: T3, PFTK1
T3 construct: gene CDK14

PHKG1 = test system: PHKG1
PHKG2 = test system: PHKG2
PIK3C2B = test system: PIK3C2B
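Also: KINOMEscan kinase panel screen.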

Structure (SMILES)	%Inh (PCTK2) [%]	%Inh (PCTK3) [%]	%Inh (PDGFRA) [%]	%Inh (PDGFRB) [%]	%Inh (PDPK1) [%]	%Inh (PFTAIRE2) [%]	%Inh (PFTK1) [%]	%Inh (PHKG1) [%]	%Inh (PHKG2) [%]	%Inh (PIK3C2B) [%]
Nc1ncc(-c2ccc3nccc(-c4ccncc4)c3c2)cc1S(=O)(=O)N1CCCCC1 [GSK1693850]	26	0	0	22	0	48	47	0	14	100
O=C(Nc1n[nH]c2nc(-c3ccccc3)ccc12)C1CC1 [SB-708999]	23	36	16	31	34	8	29	12	1	0
O=C(O)C(F)(F)F.O=c1[nH]ccc2nc(N[C@@H]3CCNC3)nc(Nc3cc(Cl)cc(Cl)c3)c12 [GSK2188764]	22	25	46	94.8	76	20	27	96.1	94.7	13
Fc1cc(Cl)ccc1Nc1ccnc2cc(-c3ccc(CN4CCSCC4)o3)ccc12 [GW560106]	0	8	99.1	100	0	6	11	1	0	0
O=C1NC(=O)C(c2ccccc2Cl)=C1Nc1cccc(Cl)c1 [SB-342409]	0	31	0	13	13	21	13	0	0	0
Nc1cccc(-c2ccc3c(N)n[nH]c3c2)c1 [GSK2193613]	19	4	9	29	0	13	30	0	11	0
CCNC(=O)/C=C/c1n[nH]c2cc(Sc3ccccc3C(=O)NC)ccc12	0	10	100	99.9	6	0	13	14	19	0
Cc1ccc(-c2ccc3occ(-c4ccc(S(C)=O)cc4)c3c2)nn1 (stereo not shown)	0	0	0	0	16	0	6	0	16	0
COc1ccc(NC(=O)c2ccoc2)cc1-c1ccc(C(=O)NCC2CC2)cc1 [GW810437]	9	0	21	4	0	13	47	0	0	14
O=C(O)C(F)(F)F.O=c1[nH]ccc2nc(N[C@@H]3CCNC3)nc(Nc3ccc4c(c3)S(=O)(=O)CC4)c12 [GSK2181306]	71	38	94.1	99.6	93.5	14	14	96.9	93.7	12
CN(C)c1ncnc2nc[nH]c12 [SKF-31736]	0	0	0	0	0	0	5	0	0	11
Cc1ccc(Nc2ccnc(Nc3ccc(C)c(F)c3)n2)cc1O.Cl [GW582868]	0	20	3	96.9	0	0	1	0	0	0
CCn1c(-c2nonc2N)nc2c(-c3ccccc3)ncc(OCCCN)c21.O=C(O)C(F)(F)F.O=C(O)C(F)(F)F [GSK260205]	0	0	18	98.8	0	0	13	0	0	1
Cn1cc(-c2cnc(N)c3c(-c4ccc5c(c4)CCN5C(=O)Cc4ccccc4)csc23)cn1 [GSK2593074]	0	6	98.2	100	56	0	0	6	14	13
N#Cc1cnc2cc(-c3cnc(CNCCN4CCOCC4)s3)ccc2c1Nc1ccc(Oc2ccccc2)cc1 [GW664114]	11	18	0	24	0	22	18	0	0	0
CCNc1nccc(-c2c(-c3ccc(F)cc3)ncn2C2CCN(C)CC2)n1	0	0	0	0	15	0	1	1	12	1
